Measured values: PubChem BioAssay AID1159580 (chemical genetic matrix, 2015)
The campaign covered roughly 5,500 compounds. About 2,000 (36%) were called active. Roughly 18% stayed inconclusive and do not appear here. Rule as the data show it: active = normalized growth mostly below about 0.91 (no sharp cut-off); inconclusive = no clear call, values can overlap the other calls; inactive = mostly above about 0.92. The list shows a part of the results.

Assay: chemical genetic growth profiling, strain panel (AID 1159580);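 also: tested at 20 µM; growth read once vehicle control cultures reached saturation at 30 °C; 1 = growth at the plate median or of vehicle wells; lower values mean less growth of the strain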
Conditions: growth OD

Measured: normalized growth

CC(=O)O[C@@H]1CC2C(C)(C)[C@H](O)CC[C@]2(C)C2CC[C@@]3(C)[C@H](c4ccoc4)OC(=O)C4OC43[C@@]21C (some centres not stated)
inactive: S. cerevisiae deletion strains, locus YJR066W, strain TOR1, active compounds read low 1 | S. cerevisiae deletion strains, locus YJR075W, strain HOC1, active compounds read low 1 | S. cerevisiae deletion strains, locus YKL009W, strain mrt4, active compounds read low 0.963 | S. cerevisiae deletion strains, locus YKL068W, active compounds read low 0.991 | S. cerevisiae deletion strains, locus YKL085W, strain MDH1 (second series), active compounds read low 0.99 | S. cerevisiae deletion strains, locus YKL085W, strain MDH1, active compounds read low 0.99 | S. cerevisiae deletion strains, locus YKL160W, strain elf1, active compounds read low 0.989 | S. cerevisiae deletion strains, locus YKR001C, strain vps1, active compounds read low 0.969 | S. cerevisiae deletion strains, locus YKR026C, strain gcn3, active compounds read low 0.992 | S. cerevisiae deletion strains, locus YKR091W, strain srl3, active compounds read low 1.01 | S. cerevisiae deletion strains, locus YLL001W, strain dnm1, active compounds read low 1.03 | S. cerevisiae deletion strains, locus YLL026W, active compounds read low 1.01 | S. cerevisiae deletion strains, locus YLL041C, strain sdh2, active compounds read low 1.01 | S. cerevisiae deletion strains, locus YLR027C, strain aat2, active compounds read low 1.01 | S. cerevisiae deletion strains, locus YLR039C, strain RIC1, active compounds read low 1.01 | S. cerevisiae deletion strains, locus YLR058C, strain SHM2, active compounds read low 1 | S. cerevisiae deletion strains, locus YLR102C, strain apc9, active compounds read low 0.989 | S. cerevisiae deletion strains, locus YLR113W, strain HOG1, active compounds read low 1.08 | S. cerevisiae deletion strains, locus YLR221C, strain rsa3, active compounds read low 1.02 | S. cerevisiae deletion strains, locus YLR258W, strain gsy2, active compounds read low 1.02 | S. cerevisiae deletion strains, locus YLR262C, strain YPT6 (second series), active compounds read low 1 | S. cerevisiae deletion strains, locus YLR262C, strain YPT6, active compounds read low 1.05 | S. cerevisiae deletion strains, locus YLR268W, strain sec22, active compounds read low 0.984 | S. cerevisiae deletion strains, locus YLR320W, strain mms22, active compounds read low 1.03 | S. cerevisiae deletion strains, locus YLR342W, strain FKS1 (second series), active compounds read low 1.06 | S. cerevisiae deletion strains, locus YLR342W, strain FKS1, active compounds read low 1.01 | S. cerevisiae deletion strains, locus YLR357W, strain rsc2, active compounds read low 1.03 | S. cerevisiae deletion strains, locus YLR370C, strain arc18, active compounds read low 1.01 | S. cerevisiae deletion strains, locus YLR371W, strain rom2, active compounds read low 0.975 | S. cerevisiae deletion strains, locus YLR384C, strain iki3, active compounds read low 1.02 | S. cerevisiae deletion strains, locus YLR418C, strain cdc73, active compounds read low 0.984 | S. cerevisiae deletion strains, locus YML016C, strain PPZ1, active compounds read low 0.982 | S. cerevisiae deletion strains, locus YML032C, strain rad52, active compounds read low 0.975 | S. cerevisiae deletion strains, locus YML120C, strain ndi1, active compounds read low 1.03 | S. cerevisiae deletion strains, locus YML124C, strain tub3, active compounds read low 0.988 | S. cerevisiae deletion strains, locus YMR058W, strain fet3, active compounds read low 1.03 | S. cerevisiae deletion strains, locus YMR078C, strain ctf18, active compounds read low 0.972 | S. cerevisiae deletion strains, locus YMR125W, strain sto1, active compounds read low 1 | S. cerevisiae deletion strains, locus YMR129W, active compounds read low 1 | S. cerevisiae deletion strains, locus YMR205C, strain PFK2, active compounds read low 1.04 | S. cerevisiae deletion strains, locus YMR223W, strain ubp8, active compounds read low 0.995 | S. cerevisiae deletion strains, locus YMR231W, strain pep5, active compounds read low 1.01 | S. cerevisiae deletion strains, locus YMR307W, strain GAS1, active compounds read low 0.977 | S. cerevisiae deletion strains, locus YNL067W, strain RPL9B, active compounds read low 1.02 | S. cerevisiae deletion strains, locus YNL071W, strain lat1, active compounds read low 0.994 | S. cerevisiae deletion strains, locus YNL128W, strain TEP1, active compounds read low 0.975 | S. cerevisiae deletion strains, locus YNL153C, strain GIM3, active compounds read low 1.01 | S. cerevisiae deletion strains, locus YNL183C, strain NPR1, active compounds read low 1.01 | S. cerevisiae deletion strains, locus YNL209W, strain ssb2, active compounds read low 1.01 | S. cerevisiae deletion strains, locus YNL233W, strain BNI4, active compounds read low 1.04 | S. cerevisiae deletion strains, locus YNL248C, strain rpa49, active compounds read low 0.979 | S. cerevisiae deletion strains, locus YNL250W, strain rad50, active compounds read low 1 | S. cerevisiae deletion strains, locus YNL271C, strain bni1, active compounds read low 0.991 | S. cerevisiae deletion strains, locus YNL298W, strain CLA4, active compounds read low 0.992 | S. cerevisiae deletion strains, locus YNL307C, strain MCK1, active compounds read low 0.995 | S. cerevisiae deletion strains, locus YNL322C, strain KRE1 (second series), active compounds read low 1.01 | S. cerevisiae deletion strains, locus YNL322C, strain KRE1, active compounds read low 1.01 | S. cerevisiae deletion strains, locus YNR049C, strain mso1, active compounds read low 1.01 | S. cerevisiae deletion strains, locus YNR052C, strain pop2, active compounds read low 0.997 | S. cerevisiae deletion strains, locus YOL012C, strain htz1 1.17 | S. cerevisiae deletion strains, locus YOL147C, strain pex11, active compounds read low 0.992 | S. cerevisiae deletion strains, locus YOR001W, strain rrp6, active compounds read low 0.994 | S. cerevisiae deletion strains, locus YOR061W, strain CKA2, active compounds read low 0.94 | S. cerevisiae deletion strains, locus YOR069W, strain VPS5, active compounds read low 1 | S. cerevisiae deletion strains, locus YOR070C, strain gyp1, active compounds read low 1.01 | S. cerevisiae deletion strains, locus YOR080W, strain dia2, active compounds read low 1.01 | S. cerevisiae deletion strains, locus YOR083W, strain WHI5, active compounds read low 0.979 | S. cerevisiae deletion strains, locus YOR106W, strain vam3, active compounds read low 1 | S. cerevisiae deletion strains, locus YOR136W, strain idh2, active compounds read low 0.998 | S. cerevisiae deletion strains, locus YOR144C, strain elg1, active compounds read low 0.984 | S. cerevisiae deletion strains, locus YOR184W, strain ser1, active compounds read low 0.975 | S. cerevisiae deletion strains, locus YOR231W, strain MKK1, active compounds read low 1.09 | S. cerevisiae deletion strains, locus YOR265W, strain rbl2, active compounds read low 1.01 | S. cerevisiae deletion strains, locus YOR270C, strain vph1, active compounds read low 0.912 | S. cerevisiae deletion strains, locus YOR290C, strain snf2, active compounds read low 0.985 | S. cerevisiae deletion strains, locus YOR316C, strain cot1, active compounds read low 0.977 | S. cerevisiae deletion strains, locus YPL051W, strain arl3, active compounds read low 1 | S. cerevisiae deletion strains, locus YPL078C, strain atp4, active compounds read low 0.973 | S. cerevisiae deletion strains, locus YPL106C, strain sse1, active compounds read low 1.03 | S. cerevisiae deletion strains, locus YPL240C, strain hsp82, active compounds read low 1 | S. cerevisiae deletion strains, locus YPL256C, strain CLN2, active compounds read low 1.08 | S. cerevisiae deletion strains, locus YPR119W, strain clb2, active compounds read low 0.992 | S. cerevisiae deletion strains, locus YPR141C, strain kar3, active compounds read low 0.962 | S. cerevisiae deletion strains, locus YPR163C, strain tif3, active compounds read low 0.984 | S. cerevisiae deletion strains, locus YPR167C, strain met16, active compounds read low 0.998 | S. cerevisiae deletion strains, strain wtn01, active compounds read low 0.959 | S. cerevisiae strains, strain wild type, active compounds read low 1
